Screening results from PubChem BioAssay.
PTAP-TSG101 blk = qHTS Validation Assay for Inhibitors of HIV-1 Budding by Blocking the Interaction of PTAP/TSG101: Sytravon Library Screen. Tumor susceptibility gene 101 protein (Homo sapiens), Q99816. 44,000 tested, under 10 active. Fluorescence polarization, FITC-PTAP peptide/Tsg101, 20 min. Potency, µM (series often up to 115 µM), hits mostly inhibitors; also: potency is read from the fitted curve at half-maximal effect; 0% is about no effect
Target sequence (Q99816 whole entry, looked up): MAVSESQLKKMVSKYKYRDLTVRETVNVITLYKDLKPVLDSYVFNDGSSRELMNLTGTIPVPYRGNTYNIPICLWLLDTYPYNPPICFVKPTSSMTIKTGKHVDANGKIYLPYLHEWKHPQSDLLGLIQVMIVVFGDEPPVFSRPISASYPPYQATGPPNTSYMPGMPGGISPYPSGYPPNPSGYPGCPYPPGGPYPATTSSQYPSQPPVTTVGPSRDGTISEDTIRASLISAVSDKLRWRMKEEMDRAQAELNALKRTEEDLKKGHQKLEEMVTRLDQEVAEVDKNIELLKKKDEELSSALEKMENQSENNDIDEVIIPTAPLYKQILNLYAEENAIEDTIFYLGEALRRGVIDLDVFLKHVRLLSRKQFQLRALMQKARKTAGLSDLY
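The Tsg101 binding domain, at 10 uM final, is mixed with compound and a FITC peptide bearing the PTAP motif (50 nM final). After 20 min at r.t., polarization is measured; actives defined by CRC class, efficacy cut-off 60% inhibition.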
GALK inh = qHTS Assay for Inhibitors of Human Galactokinase (GALK): NCGC Sytravon Library Screen | P51570 | recombinant GALK, Kinase-Glo ATP luminescence, 1 h | Potency, µM (doses to about 57.5 µM), for the others: at the top dose activity, negative = inhibition, hits mostly inhibitors | 44,000 tested, under 10 active;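 also: plate controls were full GALK reaction for no effect and reaction lacking GALK for full effect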
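Luminescent ATP-depletion readout (Kinase-Glo Plus) after 1 h room-temperature incubation of human GALK (5 nM) with galactose 100 µM and ATP 35 µM, pH 8.0 HEPES/Mg2+ buffer; compounds tested in qHTS format.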
B2AR arrestin ag = qHTS assay of beta-arrestin-biased ligands of beta2-adrenergic receptor: NCGC Sytravon Library Screen; HTLA Tango cells, beta-arrestin recruitment, luciferase luminescence, 18 h; Potency, µM (titrated, usually from 46.1 µM), actives largely listed as activators; 44,000 tested, under 10 active;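 also: potency is read from the fitted curve at half-maximal effect; 0% = DMSO and full agonism = EC100 isoproterenol or metaproterenol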
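Tango cell line, 1% FBS DMEM; cpd titration up to 46 microM; 18 hr, 37 degrees C, 5% CO2. Luciferin/ATP substrate mix added, 15 min RT, luminescence. %Activity, CRC fitting, curve-class categorization.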
An asterisk follows results filed as active. Rows were chosen to be rich in hits. Some 0.022% of all compounds tested hit in one or more screens of this group. Calls follow the shape of the dose curve; as a rule, active = well fitted curve in the direction sought with a large enough effect; inconclusive = small, poorly fitted or top-dose-only effect, or another doubt; inactive = no such curve, though single readings can be large; an effect the other way counts as inactive or inconclusive.

CCOC(=O)c1cccc(NC(=O)CN2C(=O)c3ccccc3Sc3ncccc32)c1 was read as PTAP-TSG101 blk inactive, GALK inh 3% and B2AR arrestin ag inactive.
Cc1ccc(-c2nnc(Nc3ccc(F)cc3)c3ccccc23)cc1S(=O)(=O)N1CCN(C)CC1 was read as PTAP-TSG101 blk inactive, GALK inh 0% and B2AR arrestin ag inactive.
Cc1ccc(NC(=O)Cc2csc(C)n2)c(C)c1 was read as PTAP-TSG101 blk inactive, GALK inh 1% and B2AR arrestin ag inactive.
For COc1ccc(C(=O)NCC(c2cccs2)S(=O)(=O)c2ccc(F)c(C)c2)cc1 (stereo unspecified) the results were PTAP-TSG101 blk inactive, GALK inh -1% and B2AR arrestin ag inactive.
Screening Cc1c(Cl)cccc1NC(=O)Cn1c(=O)n(Cc2ccco2)c(=O)c2oc3ccccc3c21 returned PTAP-TSG101 blk inactive, GALK inh 5% and B2AR arrestin ag inactive.
Screening Fc1ccc(N2CCN(c3ncnc4c3nc3n4CCCC3)CC2)cc1 returned PTAP-TSG101 blk inactive, GALK inh 5% and B2AR arrestin ag inactive.
For CCc1ccc(C2c3c(-c4ccccc4O)n[nH]c3C(=O)N2Cc2ccncc2)cc1 (stereo unspecified) the results were PTAP-TSG101 blk inactive, GALK inh 0% and B2AR arrestin ag inconclusive.
For CCC(Oc1ccccc1)C(=O)N1CCN(Cc2cc(=O)n3nc(-c4cccc(C)c4)sc3n2)CC1 (stereo unspecified) the results were PTAP-TSG101 blk inactive, GALK inh 1% and B2AR arrestin ag inactive.
Screening O=C(NCc1cccnc1)c1nn(-c2ccc(F)cc2)nc1CO returned PTAP-TSG101 blk inactive, GALK inh -3% and B2AR arrestin ag inactive.
`COc1ccc(CNC(=O)CSCc2nc(-c3ccccc3C)oc2C)cc1` gave PTAP-TSG101 blk inactive, GALK inh 8% and B2AR arrestin ag inactive.
Screening CCc1c(C)sc2c1CCN(C(=O)Nc1cc(Cl)c(OC)cc1OC)C2c1ccccc1 (stereo unspecified) returned PTAP-TSG101 blk inactive, GALK inh -2% and B2AR arrestin ag inactive.
Screening COc1ccccc1CNC(=O)CN1C(=O)CCn2nc(-c3ccccc3)cc21 returned PTAP-TSG101 blk inactive, GALK inh 0% and B2AR arrestin ag inactive.
`CCOCCCN1C(=O)c2[nH]nc(-c3ccccc3O)c2C1c1ccc(CC)cc1` (stereo unspecified) gave PTAP-TSG101 blk inactive, GALK inh 2% and B2AR arrestin ag 7.1µM*.
Screening COc1ccc(N(Cc2ccccc2)C(=O)c2nc(S(C)(=O)=O)ncc2Cl)cc1 returned PTAP-TSG101 blk inactive, GALK inh 3% and B2AR arrestin ag inactive.
COc1ccc(-c2nc3scc(CCNS(=O)(=O)c4ccc(F)cc4C)n3n2)cc1 was read as PTAP-TSG101 blk inactive, GALK inh 2% and B2AR arrestin ag inactive.
Cc1ccc(C)c(NC(=O)Nc2cc3c(cc2N2CCCCC2)n(C)c(=O)n3C)c1 was read as PTAP-TSG101 blk inactive, GALK inh -7% and B2AR arrestin ag inactive.
Screening Cc1ccc(CCNC(=O)NCc2noc3ccc(C)cc23)cc1 returned PTAP-TSG101 blk inactive, GALK inh 2% and B2AR arrestin ag inactive.
`CC(=O)c1cccc(NC(=O)C2CCN(c3nnc(-n4cccc4)s3)CC2)c1` gave PTAP-TSG101 blk inactive, GALK inh 1% and B2AR arrestin ag inactive.
Cc1ccc(CN(Cc2ccco2)C(=O)COc2ccc(Cl)cc2)o1 was read as PTAP-TSG101 blk inactive, GALK inh 0% and B2AR arrestin ag inactive.
For Cc1ccc(CN2CCN(C3CCN(C(=O)c4ccccc4)CC3)C(=O)C2=O)cc1 the results were PTAP-TSG101 blk inactive, GALK inh 2% and B2AR arrestin ag inactive.
CCS(=O)(=O)c1ncc(Cl)c(C(=O)N2CCN(c3cccc(Cl)c3)CC2)n1 was read as PTAP-TSG101 blk inactive, GALK inh -7% and B2AR arrestin ag inactive.
`Cc1ccc(C(=O)c2cn(Cc3ccccc3)c3nc(C)ccc3c2=O)cc1` gave PTAP-TSG101 blk inactive, GALK inh 5% and B2AR arrestin ag inactive.
Cc1cccc(NC(=O)CSc2cn(CC(=O)N3CCCCCC3)c3ccccc23)c1 was read as PTAP-TSG101 blk inactive, GALK inh 1% and B2AR arrestin ag inactive.
